From PubChem BioAssay (EPA / NIEHS)
Records with an inconclusive call do not appear. The source made the active and inactive calls. The calls were made as follows: active = hit-call score of the fitted dose curve at least 0.9, where 1 is the maximum; inconclusive = response in the unintended direction; inactive = score below 0.9.

Each compound was assayed against human RAR-related Orphan Receptor gamma (RORg), RORC (gene 6097) (UniProt P51449) (assay: ATG_RORg_TRANS: Attagene TRANS-FACTORIAL HepG2 Assay for human RAR-related Orphan Receptor gamma (RORg) (AID 2283011);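 as to AC50: potency for induction of reporter transcripts above DMSO so activators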).
Chain of human RAR-related Orphan Receptor gamma (RORg), RORC (gene 6097) (P51449 whole entry, looked up, the tested form may be a part): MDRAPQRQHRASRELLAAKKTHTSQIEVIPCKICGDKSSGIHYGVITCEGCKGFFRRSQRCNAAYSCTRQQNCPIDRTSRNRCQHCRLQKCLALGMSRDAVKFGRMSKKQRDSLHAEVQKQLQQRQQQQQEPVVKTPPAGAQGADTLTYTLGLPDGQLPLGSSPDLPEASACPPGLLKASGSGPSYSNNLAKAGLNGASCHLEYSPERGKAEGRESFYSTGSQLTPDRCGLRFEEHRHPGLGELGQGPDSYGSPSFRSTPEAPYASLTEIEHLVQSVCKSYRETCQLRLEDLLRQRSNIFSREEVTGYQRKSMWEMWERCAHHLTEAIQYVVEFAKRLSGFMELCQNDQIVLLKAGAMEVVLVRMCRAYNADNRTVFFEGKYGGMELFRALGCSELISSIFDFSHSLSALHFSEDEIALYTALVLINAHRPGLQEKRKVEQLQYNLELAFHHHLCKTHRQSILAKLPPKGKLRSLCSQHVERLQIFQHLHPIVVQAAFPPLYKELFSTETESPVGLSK
Summary of the method: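 Chimeric RORg-Gal4 transactivation in transfected HepG2; 24 h exposure; RT-PCR/capillary electrophoresis readout of reporter mRNA, DMSO baseline.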
With COc1ccc(C=O)cc1 the outcome was “inactive”. O=C(c1ccccc1)C(Cl)Cl was tested, and the outcome was “inactive”. In the case of O=C(CCl)CCl, the AC50 is reported as 60.1 µM (active). With N#CCCO the outcome was “inactive”. COc1ccc(C=O)cc1OC was tested, and the outcome was “inactive”. In the case of O=C1C(Cl)=C(Cl)C(=O)c2ccccc21, the outcome is reported as “inactive”. For CN(CCCC(=O)c1cccnc1)N=O, the outcome was “inactive”. In the case of CCCCCCCCSC(=O)Oc1cc(Cl)nnc1-c1ccccc1, the outcome is reported as “inactive”. For COS(=O)(=O)c1ccc(C)cc1, the outcome was “inactive”. For CCc1ccccc1C, the outcome was “inactive”. With O=C(NCO)NCO the outcome was “inactive”. In the case of O=C(Cl)c1ccc(Cl)cc1, the outcome is reported as “inactive”. For COc1ccccc1OC, the outcome was “inactive”. COP(=O)(OC)OC was tested, and the outcome was “inactive”. In the case of CCC(C)c1cccc(C(C)CC)c1O (stereo not drawn), the outcome is reported as “inactive”.

The compounds below were run against Retinoic acid receptor RXR-alpha (Homo sapiens) (UniProt P19793) (assay: ATG_RXRa_TRANS: Attagene TRANS-FACTORIAL HepG2 Assay for human Retinoid X Receptor alpha (RXRa) (AID 2283012)).
Chain of Retinoic acid receptor RXR-alpha (Homo sapiens) (P19793 whole entry, looked up, the tested form may be a part): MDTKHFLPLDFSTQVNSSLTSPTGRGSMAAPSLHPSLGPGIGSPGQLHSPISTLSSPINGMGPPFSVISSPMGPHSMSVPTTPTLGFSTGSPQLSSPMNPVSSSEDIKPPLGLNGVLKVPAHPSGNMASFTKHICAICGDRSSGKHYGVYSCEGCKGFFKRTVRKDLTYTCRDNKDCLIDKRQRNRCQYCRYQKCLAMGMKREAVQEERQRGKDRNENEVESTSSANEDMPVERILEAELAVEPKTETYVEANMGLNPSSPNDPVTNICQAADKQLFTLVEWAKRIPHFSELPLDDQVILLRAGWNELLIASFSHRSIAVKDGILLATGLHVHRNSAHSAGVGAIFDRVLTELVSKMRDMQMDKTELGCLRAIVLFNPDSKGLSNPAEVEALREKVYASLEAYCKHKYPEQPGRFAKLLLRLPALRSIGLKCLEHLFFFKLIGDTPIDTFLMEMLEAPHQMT
Summary of the method: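 HepG2 cells transiently transfected with GAL4-UAS reporter units and chimeric RXRa-Gal4 protein, treated 24 h. Reporter mRNA measured by RT-PCR, fluorescent labelling, HpaI digestion and capillary electrophoresis. Induction fitted against DMSO.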
For COc1ccc(C=O)cc1, the outcome was “inactive”. With O=C(c1ccccc1)C(Cl)Cl the outcome was “inactive”. For O=C(CCl)CCl, the outcome was “inactive”. In the case of O=C(Cc1ccccc1)c1ccccc1, the outcome is reported as “inactive”. With N#CCCO the outcome was “inactive”. In the case of COc1ccc(C=O)cc1OC, the outcome is reported as “inactive”. In the case of CCC[CH2][Sn]([CH2]CCC)([CH2]CCC)[O]C(=O)c1ccccc1, the AC50 is reported as 0.00575 µM (active). C[C@H]1O[C@@H](O[C@H]2[C@@H](O)C[C@H](O[C@H]3[C@@H](O)C[C@H](O[C@H]4CC[C@@]5(C)[C@H](CC[C@@H]6[C@@H]5CC[C@]5(C)[C@@H](C7=CC(=O)OC7)CC[C@]65O)C4)O[C@@H]3C)O[C@@H]2C)C[C@H](O)[C@@H]1O was tested, and the outcome was “inactive”. In the case of O=C1C(Cl)=C(Cl)C(=O)c2ccccc21, the outcome is reported as “inactive”. In the case of COP(=O)(OC)O/C(=C\Cl)c1cc(Cl)c(Cl)cc1Cl, the outcome is reported as “inactive”. With O=[N+]([O-])c1c(Cl)c(Cl)cc(Cl)c1Cl the outcome was “inactive”. CN(CCCC(=O)c1cccnc1)N=O was tested, and the outcome was “inactive”. For c1ccc(N=NNc2ccccc2)cc1, the outcome was “inactive”. For CCOP(=S)(OCC)SCCS(=O)(=O)CC, the outcome was “inactive”. Cn1sc(Cl)cc1=O was tested, and the outcome was “inactive”. With CCCCCCCCSC(=O)Oc1cc(Cl)nnc1-c1ccccc1 the outcome was “inactive”. CNC(=O)O/N=C/C(C)(C)S(C)=O (stereo not drawn) was tested, and the outcome was “inactive”. With c1cc[c]([Hg][c]2ccccc2)cc1 the outcome was “inactive”. In the case of O=C/C=C/c1ccccc1, the outcome is reported as “inactive”. Clc1nc(Cl)nc(Cl)n1 was tested, and the outcome was “inactive”. For COS(=O)(=O)c1ccc(C)cc1, the outcome was “inactive”. For CCSC(C)CC1CC(=O)C(C(CC)=NOC/C=C/Cl)=C(O)C1 (stereo not drawn), the outcome was “inactive”. In the case of CCc1ccccc1C, the outcome is reported as “inactive”. With ClCc1ccccn1 the outcome was “inactive”. O=C(NCO)NCO was tested, and the outcome was “inactive”. O=C(Cl)c1ccc(Cl)cc1 was tested, and the outcome was “inactive”. For N#CN=C(N)N, the outcome was “inactive”. In the case of COc1ccccc1OC, the outcome is reported as “inactive”. For COC[C@H](C)N(C(=O)CCl)c1c(C)csc1C, the outcome was “inactive”. For CCC(=O)c1ccccc1, the outcome was “inactive”. For O=[N+]([O-])c1ccc2c3c(cccc13)CC2, the outcome was “inactive”. For CCC(C)c1cccc(C(C)CC)c1O (stereo not drawn), the outcome was “inactive”.

What follows are compounds tested against human Retinoid X Receptor beta (RXRb), RXRB (gene 6257) (UniProt P28702) (assay: ATG_RXRb_TRANS: Attagene TRANS-FACTORIAL HepG2 Assay for human Retinoid X Receptor beta (RXRb) (AID 2283013)).
Chain of human Retinoid X Receptor beta (RXRb), RXRB (gene 6257) (P28702 whole entry, looked up, the tested form may be a part): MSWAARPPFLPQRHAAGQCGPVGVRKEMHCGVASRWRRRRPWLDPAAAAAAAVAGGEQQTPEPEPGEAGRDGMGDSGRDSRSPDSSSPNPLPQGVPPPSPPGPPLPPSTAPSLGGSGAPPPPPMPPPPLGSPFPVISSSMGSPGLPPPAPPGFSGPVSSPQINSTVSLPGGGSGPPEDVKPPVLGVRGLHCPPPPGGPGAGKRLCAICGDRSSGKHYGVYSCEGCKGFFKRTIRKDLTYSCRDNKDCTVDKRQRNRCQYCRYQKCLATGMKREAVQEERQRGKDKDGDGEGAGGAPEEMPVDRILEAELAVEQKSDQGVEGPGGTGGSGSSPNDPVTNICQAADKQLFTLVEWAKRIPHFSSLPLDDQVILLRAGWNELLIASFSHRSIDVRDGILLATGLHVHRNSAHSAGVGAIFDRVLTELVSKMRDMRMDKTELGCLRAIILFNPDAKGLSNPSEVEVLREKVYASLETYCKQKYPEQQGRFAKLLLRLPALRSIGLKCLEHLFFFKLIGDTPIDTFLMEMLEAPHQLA
Summary of the method: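 HepG2 cells were transiently transfected with multiplexed GAL4-UAS reporters and a chimeric RXRb-Gal4 construct, then exposed for 24 h. Reporter mRNA was quantified by RT-PCR, FAM labeling, HpaI digestion and capillary electrophoresis; gain of signal was scored against DMSO.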
For O=C(c1ccccc1)C(Cl)Cl, the outcome was “inactive”. Nc1ccc(N=Nc2ccc(-c3ccc(N=Nc4c(S(=O)(=O)O)cc5cc(S(=O)(=O)O)c(N=Nc6ccccc6)c(O)c5c4N)cc3)cc2)c(N)c1 was tested, and the outcome was “inactive”. With O=C(CCl)CCl the outcome was “inactive”. With O=C(Cc1ccccc1)c1ccccc1 the outcome was “inactive”. In the case of COC(=O)c1sccc1S(=O)(=O)NC(=O)Nc1nc(C)nc(OC)n1, the outcome is reported as “inactive”. For CCC[CH2][Sn]([CH2]CCC)([CH2]CCC)[O]C(=O)c1ccccc1, the AC50 was 0.105 µM (active). In the case of O=C1C(Cl)=C(Cl)C(=O)c2ccccc21, the outcome is reported as “inactive”. For COP(=O)(OC)O/C(=C\Cl)c1cc(Cl)c(Cl)cc1Cl, the AC50 was 25.7 µM (active). In the case of O=[N+]([O-])c1c(Cl)c(Cl)cc(Cl)c1Cl, the AC50 is reported as 32.9 µM (active). For CN(CCCC(=O)c1cccnc1)N=O, the outcome was “inactive”. CCCCCCCCSC(=O)Oc1cc(Cl)nnc1-c1ccccc1 was tested, and the outcome was “inactive”. For CNC(=O)O/N=C/C(C)(C)S(C)=O (stereo not drawn), the outcome was “inactive”. c1cc[c]([Hg][c]2ccccc2)cc1 was tested, and the outcome was “inactive”. With O=C/C=C/c1ccccc1 the outcome was “inactive”. COS(=O)(=O)c1ccc(C)cc1 was tested, and the outcome was “inactive”. C[C@H]1CCCC(=O)CCC/C=C/c2cc(O)cc(O)c2C(=O)O1 was tested, and the AC50 was 9.82 µM (active). With CCc1ccccc1C the outcome was “inactive”. For COc1ccccc1OC, the outcome was “inactive”. With O=[N+]([O-])c1ccc2c3c(cccc13)CC2 the AC50 was 27.5 µM (active). In the case of CCC(C)c1cccc(C(C)CC)c1O (stereo not drawn), the AC50 is reported as 26.3 µM (active).

The compounds below were run against human Thyroid Receptor alpha (THRa1), THRA (gene 7067) (UniProt P10827) (assay: ATG_THRa1_TRANS: Attagene TRANS-FACTORIAL HepG2 Assay for human Thyroid Receptor alpha (THRa1) (AID 2283014)).
Chain of human Thyroid Receptor alpha (THRa1), THRA (gene 7067) (P10827 whole entry, looked up, the tested form may be a part): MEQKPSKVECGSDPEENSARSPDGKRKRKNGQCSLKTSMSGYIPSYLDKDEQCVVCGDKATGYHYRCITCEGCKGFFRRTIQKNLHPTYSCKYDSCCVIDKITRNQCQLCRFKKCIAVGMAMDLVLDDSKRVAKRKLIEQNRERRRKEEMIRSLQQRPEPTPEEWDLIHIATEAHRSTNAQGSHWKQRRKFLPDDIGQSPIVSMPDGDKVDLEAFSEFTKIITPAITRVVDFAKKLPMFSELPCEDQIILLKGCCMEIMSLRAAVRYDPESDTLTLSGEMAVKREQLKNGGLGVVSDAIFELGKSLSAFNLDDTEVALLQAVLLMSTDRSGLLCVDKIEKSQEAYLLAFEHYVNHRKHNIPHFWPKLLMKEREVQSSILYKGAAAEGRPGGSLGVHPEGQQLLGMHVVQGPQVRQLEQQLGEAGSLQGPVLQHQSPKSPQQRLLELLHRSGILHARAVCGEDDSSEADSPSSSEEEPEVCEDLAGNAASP
Summary of the method: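 Measured here is mRNA from a GAL4-UAS reporter in transfected HepG2 cells carrying a Gal4-fused receptor, 24 h post-dose. DMSO served as negative control and baseline.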
O=C(c1ccccc1)C(Cl)Cl was tested, and the outcome was “inactive”. O=C(CCl)CCl was tested, and the outcome was “inactive”. For N#CCCO, the outcome was “inactive”. With COc1ccc(C=O)cc1OC the outcome was “inactive”. For C[C@H]1O[C@@H](O[C@H]2[C@@H](O)C[C@H](O[C@H]3[C@@H](O)C[C@H](O[C@H]4CC[C@@]5(C)[C@H](CC[C@@H]6[C@@H]5CC[C@]5(C)[C@@H](C7=CC(=O)OC7)CC[C@]65O)C4)O[C@@H]3C)O[C@@H]2C)C[C@H](O)[C@@H]1O, the outcome was “inactive”. With COP(=O)(OC)O/C(=C\Cl)c1cc(Cl)c(Cl)cc1Cl the outcome was “inactive”. With O=[N+]([O-])c1c(Cl)c(Cl)cc(Cl)c1Cl the outcome was “inactive”. With CN(CCCC(=O)c1cccnc1)N=O the outcome was “inactive”. For c1ccc(N=NNc2ccccc2)cc1, the AC50 was 134 µM (active). CC(=[OH+])/C=C(/C)[O-].CC(=[OH+])/C=C(/C)[O-].CC(=[OH+])/C=C(/C)[O-].[Fe] was tested, and the outcome was “inactive”. CCOP(=S)(OCC)SCCS(=O)(=O)CC was tested, and the outcome was “inactive”. With CNC(=O)O/N=C/C(C)(C)S(C)=O (stereo not drawn) the outcome was “inactive”. For c1cc[c]([Hg][c]2ccccc2)cc1, the outcome was “inactive”. In the case of Clc1nc(Cl)nc(Cl)n1, the outcome is reported as “inactive”. For COS(=O)(=O)c1ccc(C)cc1, the outcome was “inactive”. In the case of CCSC(C)CC1CC(=O)C(C(CC)=NOC/C=C/Cl)=C(O)C1 (stereo not drawn), the outcome is reported as “inactive”. For C[C@H]1CCCC(=O)CCC/C=C/c2cc(O)cc(O)c2C(=O)O1, the outcome was “inactive”. For CCc1ccccc1C, the outcome was “inactive”. In the case of ClCc1ccccn1, the outcome is reported as “inactive”. In the case of ClC1=C(Cl)[C@]2(Cl)[C@H]3[C@H]([C@H]4C=C[C@H]3C4)[C@@]1(Cl)C2(Cl)Cl, the outcome is reported as “inactive”. In the case of O=C(Cl)c1ccc(Cl)cc1, the outcome is reported as “inactive”. COP(=O)(OC)OC was tested, and the outcome was “inactive”. For CCC(=O)c1ccccc1, the outcome was “inactive”. In the case of C=CC#N, the outcome is reported as “inactive”. In the case of O=[N+]([O-])c1ccc2c3c(cccc13)CC2, the outcome is reported as “inactive”. With CCC(C)c1cccc(C(C)CC)c1O (stereo not drawn) the outcome was “inactive”.
